An excerpt weighted towards active compounds, which were near 4.8% of everything screened.
hgDAF-12 ag: hgDAF-12 agonism, primary luciferase screen; HEK293 GAL4-hgDAF12 UAS-luciferase reporter, agonist luminescence; normalized to butyrate control; activation, % at 6.8 µM; 370,000 compounds, 1.8% hits; AID 687014;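 active means activation above a cutoff set at the mean of all screened compounds plus 3 SD, cut at about 10% in these data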;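 further: 0% = DMSO wells and 100% = sodium butyrate wells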
DAX1 inh-1: inhibits human nuclear receptor DAX1; P51843; HEK293 Gal4-DAX1 luciferase reporter, luminescence; inhibition, % at 6.75 µM; 340,000 compounds, 0.99% hits;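 active means inhibition above the mean over all tested compounds plus 3 SD, cut at about 4.2% in these data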;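 further: 0% = DAX1-transfected cells with DMSO and 100% = empty-vector control cells with DMSO; inhibition shows as a rise in luminescence from relieved DAX1 repression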
Target sequence (P51843 207-470 limits assumed): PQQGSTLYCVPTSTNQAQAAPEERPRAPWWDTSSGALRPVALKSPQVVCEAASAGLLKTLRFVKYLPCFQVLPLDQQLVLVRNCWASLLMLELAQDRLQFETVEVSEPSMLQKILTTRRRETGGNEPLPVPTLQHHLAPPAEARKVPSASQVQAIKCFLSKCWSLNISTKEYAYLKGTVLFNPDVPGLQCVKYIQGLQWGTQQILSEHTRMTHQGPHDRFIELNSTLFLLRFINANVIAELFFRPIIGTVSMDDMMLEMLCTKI
hcDAF12 agonist: activators of H. contortus DAF-12 nuclear receptor; HEK293 hcDAF-12 lit1-tk-luc reporter, luminescence; 0% DMSO, 100% Δ7-dafachronic acid; activation, % at 6.8 µM; 370,000 compounds, 1.4% hits; AID 652067;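 active means activation above the mean of all tested compounds plus 3 SD, cut at about 5.5% in these data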;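 further: 100% = response to 3 µM Δ7-dafachronic acid high control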
SMARCA2 act: SMARCA2 function activation, primary screen; AID 652017; MG213 cells, MMTV-luciferase reporter, dexamethasone, overnight; 370,000 compounds, 1% hits; activation, % at 9.1 µM; in the data active means activation above about 7.8%;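 further: 0% = vehicle wells and 100% = reference activator wells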
DAX1 inh-2: inhibitors of DAX1 repression of SF-1 activated StAR promoter; inhibition, % at 6.8 µM; 370,000 compounds, 1.1% hits; HEK293T StAR-luciferase reporter, SF-1/DAX-1 repression relief; AID 652010;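 active means inhibition above the mean over all tested compounds plus 3 SD, cut at about 3.6% in these data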;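 further: 0% = DAX-1 cells with DMSO and 100% = cells lacking DAX-1 with DMSO; higher inhibition means more luminescence from relief of DAX-1 repression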
ssDAF-12 act: activators of S. stercoralis DAF-12 nuclear receptor; AID 652126; 370,000 compounds, 1% hits; HEK293 ssDAF-12/GRIP1 lit1-tk-luc reporter, luminescence; % of 3 µM dafachronic acid response; activation, % at 6.8 µM;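 active means activation above the mean over all tested compounds plus 3 SD, cut at about 0.9% in these data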;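 further: 0% = DMSO-only wells and 100% = 3 µM delta7-dafachronic acid wells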
Active calls of the source: *; / = no result given.

SMILES	hgDAF-12 ag	DAX1 inh-1	hcDAF12 agonist	SMARCA2 act	DAX1 inh-2	ssDAF-12 act
O=C(CN1CCOc2ccccc21)N1CCCC1	4	2	0	0	1	-1
CCCCCNC(=O)C(c1cc2ccccc2o1)n1c(=O)c(-c2cc3ccccc3[nH]2)nc2ccccc21 (configuration not stated)	5	/	5.6*	-1	0	0
O=C1c2ccccc2C(=O)N1CCSc1nncs1	4	1	-1	1	0	-1
OC1c2cc(Cl)ccc2-c2c(Cl)cc(Cl)cc21 (configuration not stated)	2	5.4*	4	3	-2	0
COc1ccc(C(=O)CSc2ccc(-c3ccccc3)nn2)cc1	-1	4.6*	-1	8	1	-1
Cc1ccc(Cl)cc1N1C(=O)CC(Sc2ncccn2)C1=O (configuration not stated)	-2	4.7*	-1	1	0	0
CCOc1ccc(NC(=S)Nc2ccc(OCc3ccccc3)cc2)cc1	1	-1	0	-2	0	0
COc1cccc2sc(NN)nc12	-1	0	1	-1	2	-2
Cc1ccc(NC(=O)COC(=O)CN2CSCC2=O)cc1C	1	-1	-1	-4	-1	-1
Fc1ccc2nc(N3CCOCC3)sc2c1	12*	0	1	6	1	-1
CCCc1ccc(S(=O)(=O)N2CCN(C(=O)CN3C(=O)NC(C)(C4CC4)C3=O)CC2)cc1 (configuration not stated)	-2	4.3*	1	-2	1	-1
CCCCNC(=O)C1C(c2ccccc2)=Nc2ccccc2N1C(=O)c1ccc2c(c1)OCO2 (configuration not stated)	4	/	0	-2	-1	-1
CCCc1c(-c2cccc(Cl)c2)ncn1CCc1ccccc1OC	-5	/	-3	-6	-2	-2
CC1(C)Cc2c(c(N3CCOCC3)nc3sc(C(=O)Nc4ccccc4)c(N)c23)CO1	12*	3	6.2*	4	1	-1
Cc1nc(C(=O)NCC(=O)c2ccc(Cl)cc2)c(C(F)(F)F)o1	-1	0	-1	-3	0	1.6*
CCOc1ccc(Nc2ccc(C(=O)O)cc2[N+](=O)[O-])cc1	-1	1	-1	-4	0	-1
COc1ccccc1Cn1c(=S)[nH]c2ccc(F)cc2c1=O	1	0	1	-3	0	-1
C/C(=N\OCc1ccc(C#N)cc1)c1ccccc1	11*	4	1	3	0	-1
NC(=O)CSc1nnc(Cn2c(=O)sc3ccccc32)n1CCc1ccccc1	-2	4.5*	0	1	0	-1
Cc1ccc(O)c(NC(=O)c2cc(-c3ccccc3)on2)c1	3	4.9*	3	7.8*	1	-1
Cc1nc2c(ncn2-c2ccccc2)c(=O)n1NC(=O)CN1CCCCC1	3	4.5*	0	-4	0	-2
CCCCNC(=O)c1ccc(S(=O)(=O)c2ccc(Cl)cc2)c(NC(C)=O)c1	2	-1	0	-1	0	-2
CC(C)[C@@H](C)/C=C/[C@@H](C)[C@H]1CC[C@@H]2[C@]1(C)CCC1[C@]23C=C[C@]2(C[C@@H](O)CC[C@]12C)N(c1ccc(F)cn1)O3 (some centres not stated)	3	/	2	4	1	0
O=[N+]([O-])c1ccccc1/C=C/C=N/N1CCCCC1	11*	7.3*	5	4	3	0
CC(=O)c1ccc(-n2c(-c3cc(-c4ccco4)[nH]n3)n[nH]c2=S)cc1	-2	5.6*	-1	1	0	-1
SMILES	hgDAF-12 ag	DAX1 inh-1	hcDAF12 agonist	SMARCA2 act	DAX1 inh-2	ssDAF-12 act
Oc1oc(-c2ccc(Br)cc2)nc1/C=N/c1ccccn1	13*	2	1	3	1	0
O=C(COc1ccccc1[N+](=O)[O-])Nc1cccc(S(=O)(=O)N2CCCC2)c1	-2	-2	-3	-2	-2	-2
CC(C)NC(=O)C1C(c2ccc(C(F)(F)F)cc2)=Nc2ccccc2N1C(=O)c1cccc2ccccc12 (configuration not stated)	9	/	5	1	1	1.1*
COc1ccc(Nc2cccccc2=O)cc1	7	0	-1	1	2	-2
CCN(CC)c1ccc(/C=N/NS(=O)(=O)c2ccc(CNC(C)=O)cc2)cc1	0	-2	3	-2	-1	-1
CCc1cccc2c(C(=O)CN3C(=O)NC4(CCCCC4)C3=O)c[nH]c12	-8	-1	-1	6	3.9*	-2
O=C(CSc1nc2ccccc2s1)Nc1ccc2c(c1)oc1ccccc12	4	0	3	-1	0	0
O=C(CN1C(=O)NC(Cc2ccccc2)C1=O)Nc1ccc(F)cc1 (configuration not stated)	0	4.5*	-2	-3	0	-1
COC(=O)CC1OCC=C2CN3CCC45C6=CC(=O)C(=O)C([N+](=O)[O-])=C6NC4C1C2CC35 (configuration not stated)	2	/	0	-2	0	-1
Cc1c(N2C(=O)c3ccc(Br)cc3C2=O)c(=O)n(-c2ccccc2)n1C	-2	5.4*	-1	-5	0	-1
CC(=O)OC(COC1C[C@@H]2CC[C@@]1(C)C2(C)C)C[N+]1(C)CCCCC1 (some centres not stated)	1	2	0	-4	0	-2
CN(CC(=O)Nc1ccc(F)cc1)C(=O)COC(=O)CN1C(=O)NC2(CCCC2)C1=O	0	0	5.8*	1	1	-1
COc1ccc(C=O)cc1-c1cc(C(C)=O)c2n(c1=O)CCC2	1	/	-1	-1	0	1.3*
CCCCCCCSc1nnc(-c2ccccc2N)c(=O)[nH]1	-1	1	0	-3	1	-1
O=C(CSc1nnc(SCc2cccc3ccccc23)s1)N/N=C/c1c[nH]c2ccccc12	1	0	1	-6	0	1.4*
Cc1ccc(-c2nn(-c3ccccc3)cc2/C=C2\SC(=S)N(CC(=O)O)C2=O)cc1	-2	0	-1	-3	0	1.6*
Cc1ccc(C(=O)Nc2cc3c(oc2=O)CCCC3=O)cc1	11*	3	4	3	2	0
Nc1nc(Cl)nc2ncn(Cc3ccccc3)c12	11*	-2	1	8	1	0
Cc1ccc(C(=O)OCC(=O)c2c[nH]c3ccccc23)cc1	6	4	6.5*	4	2	1.9*
Cn1c(O)c(N=NC(=O)C2COc3ccccc3O2)c2ccccc21 (configuration not stated)	3	-1	2	2	0	0
O=C(Nc1ccccc1N1CCCCC1)c1ncoc1-c1ccc(F)cc1	0	1	0	-2	0	-1

Screening results deposited in PubChem BioAssay by The Scripps Research Institute Molecular Screening Center.
